Source: the supplement of paper PMC11732987, “Enantioselective OTUD7B fragment discovery through chemoproteomics screening and high-throughput optimisation” (Communications Chemistry, 2025)

How the values were obtained:
Test in all cases: log2 ratio of Biotin-Ahx-Ub-VS probe labelling (compound/DMSO); higher = less target engagement, active = hit call of the paper (q ≤ 0.05, log2 ratio ≤ -1)
Conditions in all cases: treatment time: 3 h
[1] = compound: CCC1N(CCc2sccc12)C(=O)CCl
In short: (§1)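 Compound at 50 or 200 µM, or DMSO, was applied for 3 h in triplicate to HEK293T lysate (495 µg per sample, Tris/CHAPS/IGEPAL buffer with protease inhibitors), after which Biotin-Ahx-Ub-VS was added at 0.5 µM final for 1 h. The labelled DUBs were pulled down with NeutrAvidin, digested with LysC and trypsin, and run by diaPASEF LC-MS/MS. Ratios are averaged base-two logs of compound over DMSO from median-normalised label-free quantities by unpaired t-test, counting only proteins with at least 2 unique peptides.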

[2] = compound: CN1c2ccccc2C(CS1(=O)=O)NC(=O)CCl
In short: as §1

[3] = compound: Cl.ClCC(=O)N1CCc2ncncc2C1
In short: as §1

[4] = compound: Cl.Cn1ncc2C(CCCc12)NC(=O)CCl
In short: as §1

[5] = compound: ClCC(=O)NC1CCOc2ccccc12
In short: as §1

[6] = compound: ClCC(=O)NC1CCCc2ccccc12
In short: (§2)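 HEK293T lysate (495 µg per sample, in Tris/CHAPS/IGEPAL buffer with protease inhibitors) was treated in triplicate with compound over a concentration series or DMSO for 3 h, then with Biotin-Ahx-Ub-VS (0.5 µM final) for 1 h. Labelled DUBs were NeutrAvidin-enriched, digested with LysC and trypsin, and run by diaPASEF LC-MS/MS. Spectronaut label-free protein quantities were global-median-normalised. Values are average log2 ratios compound/DMSO from an unpaired t-test, using proteins with ≥2 unique peptides.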

[7] = compound: ClCC(=O)N[C@@H]1CCCc2ccccc12
In short: as §2

[8] = compound: ClCC(=O)N[C@H]1CCCc2ccccc12
In short: as §2

[9] = compound: CCC1N(CCc2cc(OC)c(Cl)cc12)C(=O)CCl
In short: as §1

[10] = compound: CCCC1N(CCc2cc(OC)c(OC)cc12)C(=O)CCl
In short: as §1

Measured: log2 ratio of Biotin-Ahx-Ub-VS probe labelling

UCHL1 (UniProt P09936)
UniProt P09936, sequence (P09936 whole entry, looked up): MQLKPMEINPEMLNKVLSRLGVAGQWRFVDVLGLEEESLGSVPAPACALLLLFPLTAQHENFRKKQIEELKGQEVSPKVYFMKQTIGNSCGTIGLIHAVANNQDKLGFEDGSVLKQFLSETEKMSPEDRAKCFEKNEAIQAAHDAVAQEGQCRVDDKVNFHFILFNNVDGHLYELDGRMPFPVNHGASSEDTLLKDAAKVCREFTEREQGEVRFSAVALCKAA
inactive: [1]; compound concentration: 50uM -0.0927 | [1]; compound concentration: 200uM 0.068 | [2]; compound concentration: 50uM -0.207 | [2]; compound concentration: 200uM -0.242 | [3]; compound concentration: 50uM -0.16 | [3]; compound concentration: 200uM -0.504 | [4]; compound concentration: 50uM -0.114 | [4]; compound concentration: 200uM 0.145 | [5]; compound concentration: 50uM 0.105 | [5]; compound concentration: 200uM 0.0647 | [6]; compound concentration: 0.78uM -0.218 | [6]; compound concentration: 1.56uM -0.0576 | [6]; compound concentration: 3.13uM -0.283 | [6]; compound concentration: 6.25uM -0.158 | [6]; compound concentration: 12.5uM -0.19 | [6]; compound concentration: 25uM -0.341 | [6]; compound concentration: 50uM -0.22 | [6]; compound concentration: 100uM -0.163 | [6]; compound concentration: 200uM -0.254 | [7]; compound concentration: 0.78uM -0.29 | [7]; compound concentration: 1.56uM -0.214 | [7]; compound concentration: 3.13uM -0.161 | [7]; compound concentration: 6.25uM -0.154 | [7]; compound concentration: 12.5uM -0.211 | [7]; compound concentration: 25uM -0.116 | [7]; compound concentration: 50uM -0.259 | [7]; compound concentration: 100uM -0.155 | [7]; compound concentration: 200uM -0.0847 | [8]; compound concentration: 0.78uM -0.211 | [8]; compound concentration: 1.56uM -0.304 | [8]; compound concentration: 3.13uM -0.239 | [8]; compound concentration: 6.25uM -0.187 | [8]; compound concentration: 12.5uM -0.239 | [8]; compound concentration: 25uM -0.196 | [8]; compound concentration: 50uM -0.16 | [8]; compound concentration: 100uM -0.204 | [8]; compound concentration: 200uM -0.267 | [9]; compound concentration: 50uM 0.0838 | [9]; compound concentration: 200uM 0.00983 | [10]; compound concentration: 50uM -0.262 | [10]; compound concentration: 200uM -0.45

ATXN3 (UniProt P54252)
UniProt P54252, sequence (P54252 whole entry): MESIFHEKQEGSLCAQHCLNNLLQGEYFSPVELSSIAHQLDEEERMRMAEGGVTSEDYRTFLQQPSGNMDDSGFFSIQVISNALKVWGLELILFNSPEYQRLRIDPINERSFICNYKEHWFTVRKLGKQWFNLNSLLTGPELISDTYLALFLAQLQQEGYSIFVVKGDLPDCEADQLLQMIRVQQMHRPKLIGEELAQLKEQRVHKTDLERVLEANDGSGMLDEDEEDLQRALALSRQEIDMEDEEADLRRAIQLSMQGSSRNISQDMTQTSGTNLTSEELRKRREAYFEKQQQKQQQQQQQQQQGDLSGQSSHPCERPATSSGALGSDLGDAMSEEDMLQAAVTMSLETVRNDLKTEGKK
active: [3]; compound concentration: 200uM -1.37 | [9]; compound concentration: 200uM -1.54
inactive: [1]; compound concentration: 50uM -0.116 | [1]; compound concentration: 200uM -0.483 | [2]; compound concentration: 50uM -0.0445 | [2]; compound concentration: 200uM -0.365 | [3]; compound concentration: 50uM -0.35 | [4]; compound concentration: 50uM 0.199 | [4]; compound concentration: 200uM -0.212 | [5]; compound concentration: 50uM 0.00952 | [5]; compound concentration: 200uM -0.0594 | [6]; compound concentration: 0.78uM -0.108 | [6]; compound concentration: 1.56uM -0.213 | [6]; compound concentration: 3.13uM -0.478 | [6]; compound concentration: 6.25uM -0.165 | [6]; compound concentration: 12.5uM -0.236 | [6]; compound concentration: 25uM -0.301 | [6]; compound concentration: 50uM -0.18 | [6]; compound concentration: 100uM -0.156 | [6]; compound concentration: 200uM -0.285 | [7]; compound concentration: 0.78uM -0.286 | [7]; compound concentration: 1.56uM -0.107 | [7]; compound concentration: 3.13uM -0.24 | [7]; compound concentration: 6.25uM -0.0908 | [7]; compound concentration: 12.5uM -0.0507 | [7]; compound concentration: 25uM -0.218 | [7]; compound concentration: 50uM -0.0106 | [7]; compound concentration: 100uM -0.151 | [7]; compound concentration: 200uM -0.0598 | [8]; compound concentration: 0.78uM -0.183 | [8]; compound concentration: 1.56uM -0.0688 | [8]; compound concentration: 3.13uM -0.152 | [8]; compound concentration: 6.25uM -0.297 | [8]; compound concentration: 12.5uM -0.125 | [8]; compound concentration: 25uM -0.266 | [8]; compound concentration: 50uM -0.171 | [8]; compound concentration: 100uM -0.0739 | [8]; compound concentration: 200uM -0.312 | [9]; compound concentration: 50uM -0.248 | [10]; compound concentration: 50uM 0.126 | [10]; compound concentration: 200uM -0.435

UniProt Q5T2D3
UniProt Q5T2D3, sequence (Q5T2D3 whole entry): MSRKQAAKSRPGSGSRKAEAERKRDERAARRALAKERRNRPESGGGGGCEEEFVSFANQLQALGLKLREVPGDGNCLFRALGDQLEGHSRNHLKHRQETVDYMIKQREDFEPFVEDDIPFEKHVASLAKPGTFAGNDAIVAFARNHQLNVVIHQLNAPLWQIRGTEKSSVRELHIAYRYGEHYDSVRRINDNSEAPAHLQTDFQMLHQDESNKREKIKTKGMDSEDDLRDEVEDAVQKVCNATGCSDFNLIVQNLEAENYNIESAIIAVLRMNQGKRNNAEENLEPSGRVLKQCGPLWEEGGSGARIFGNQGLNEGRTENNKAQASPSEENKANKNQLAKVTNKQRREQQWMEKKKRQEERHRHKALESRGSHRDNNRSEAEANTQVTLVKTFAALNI
inactive: [1]; compound concentration: 50uM -0.152 | [1]; compound concentration: 200uM -0.102 | [2]; compound concentration: 50uM -0.294 | [2]; compound concentration: 200uM -0.292 | [3]; compound concentration: 50uM -0.0797 | [3]; compound concentration: 200uM -0.274 | [4]; compound concentration: 50uM -0.136 | [4]; compound concentration: 200uM 0.135 | [5]; compound concentration: 50uM -0.0283 | [5]; compound concentration: 200uM -0.137 | [6]; compound concentration: 0.78uM -0.198 | [6]; compound concentration: 1.56uM -0.0928 | [6]; compound concentration: 3.13uM -0.11 | [6]; compound concentration: 6.25uM -0.192 | [6]; compound concentration: 12.5uM -0.113 | [6]; compound concentration: 25uM 0.0408 | [6]; compound concentration: 50uM -0.0723 | [6]; compound concentration: 100uM -0.0612 | [6]; compound concentration: 200uM -0.179 | [7]; compound concentration: 0.78uM -0.153 | [7]; compound concentration: 1.56uM -0.131 | [7]; compound concentration: 3.13uM -0.0877 | [7]; compound concentration: 6.25uM -0.0936 | [7]; compound concentration: 12.5uM -0.0592 | [7]; compound concentration: 25uM -0.125 | [7]; compound concentration: 50uM -0.234 | [7]; compound concentration: 100uM -0.0551 | [7]; compound concentration: 200uM -0.296 | [8]; compound concentration: 0.78uM -0.237 | [8]; compound concentration: 1.56uM -0.21 | [8]; compound concentration: 3.13uM -0.232 | [8]; compound concentration: 6.25uM -0.0509 | [8]; compound concentration: 12.5uM 0.00779 | [8]; compound concentration: 25uM -0.0485 | [8]; compound concentration: 50uM 0.0602 | [8]; compound concentration: 100uM 0.0541 | [8]; compound concentration: 200uM -0.193 | [9]; compound concentration: 50uM 0.0656 | [9]; compound concentration: 200uM -0.0849 | [10]; compound concentration: 50uM -0.315 | [10]; compound concentration: 200uM -0.497

UCHL3 (UniProt P15374)
UniProt P15374, sequence (P15374 whole entry): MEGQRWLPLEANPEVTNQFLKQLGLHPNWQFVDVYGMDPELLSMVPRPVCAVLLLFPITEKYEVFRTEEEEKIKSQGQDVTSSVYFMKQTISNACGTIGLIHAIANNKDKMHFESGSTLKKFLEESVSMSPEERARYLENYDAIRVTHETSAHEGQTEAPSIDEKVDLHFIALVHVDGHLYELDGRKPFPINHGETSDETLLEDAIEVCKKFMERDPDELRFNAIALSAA
inactive: [1]; compound concentration: 50uM -0.196 | [1]; compound concentration: 200uM -0.314 | [2]; compound concentration: 50uM -0.297 | [2]; compound concentration: 200uM -0.153 | [3]; compound concentration: 50uM -0.183 | [3]; compound concentration: 200uM -0.417 | [4]; compound concentration: 50uM -0.099 | [4]; compound concentration: 200uM 0.0584 | [5]; compound concentration: 50uM -0.019 | [5]; compound concentration: 200uM -0.018 | [6]; compound concentration: 0.78uM -0.0289 | [6]; compound concentration: 1.56uM 0.0129 | [6]; compound concentration: 3.13uM -0.0693 | [6]; compound concentration: 6.25uM 0.048 | [6]; compound concentration: 12.5uM 0.0678 | [6]; compound concentration: 25uM -0.149 | [6]; compound concentration: 50uM 0.0701 | [6]; compound concentration: 100uM 0.149 | [6]; compound concentration: 200uM -0.0196 | [7]; compound concentration: 0.78uM -0.0917 | [7]; compound concentration: 1.56uM -0.101 | [7]; compound concentration: 3.13uM 0.0215 | [7]; compound concentration: 6.25uM 0.0584 | [7]; compound concentration: 12.5uM -0.0931 | [7]; compound concentration: 25uM -0.0862 | [7]; compound concentration: 50uM -0.186 | [7]; compound concentration: 100uM -0.142 | [7]; compound concentration: 200uM -0.0506 | [8]; compound concentration: 0.78uM -0.0451 | [8]; compound concentration: 1.56uM -0.0987 | [8]; compound concentration: 3.13uM 0.048 | [8]; compound concentration: 6.25uM 0.105 | [8]; compound concentration: 12.5uM -0.0766 | [8]; compound concentration: 25uM -0.0628 | [8]; compound concentration: 50uM -0.0352 | [8]; compound concentration: 100uM -0.00864 | [8]; compound concentration: 200uM -0.0634 | [9]; compound concentration: 50uM 0.093 | [9]; compound concentration: 200uM -0.266 | [10]; compound concentration: 50uM -0.509 | [10]; compound concentration: 200uM -0.431
